Screening data from PubChem.
Sampled rows, rich in hits. Any-hit rate of the full collection: about 12%.
Lmaj promast: reduces viability of Leishmania major promastigotes | resazurin fluorescence viability | inhibition, % at 10 µM | hit rate 9% among 200,000; in the data active means inhibition above about 50%;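 further: promastigotes grown with compound for 44 hours at 28 °C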
WT yeast gro inh: growth inhibition of WT yeast, mitochondrial fusion screen | mitochondrial fusion phenotypic screen, WT strain | inhibition, % at 10 µM | hit rate 2.1% among 190,000 | AID 1362; in the data active means inhibition above about 58%; tested in S. cerevisiae
Insulin prom inh: TRM-6 insulin promoter activity inhibition; TRM-6 cells (human fetal islet line), insulin promoter-eGFP reporter, imaging; reporter expression induced with tamoxifen; inhibition, % at 2 µM; hit rate 0.9% among 130,000; AID 1273;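 active means inhibition above the mean plus 3 SD, with well images judged a real hit on visual review, cut at about 60% in these data, passing the limit was not always enough; inconclusive means inhibition over the cutoff but images rejected on review; inactive means inhibition not above the cutoff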
Insulin prom up: MIN6 insulin promoter up-regulation | MIN6 insulin promoter-GFP reporter, high-content imaging; stronger effect = higher value | z-score at 5 µM | hit rate 0.3% among 190,000 | AID 1625;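 active means z-score above 3 at 5 µM with at least 500 cells counted in the well; inconclusive means wells under 500 cells, flagged as cytotoxic or low count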
Cl transport mod: KCC2 (human) Cl- transport modulation | hit rate 2.2% among 190,000 | Q9H2X9 | KCC2 cells, thallium flux FluoZin-2 fluorescence | B-score of Tl+ flux slope (higher = more flux/activation; lower = inhibition) at 10 µM;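 active means thallium flux slope and its plate-corrected score both differing from the plate sample mean at a set confidence after two filtering rounds, in either direction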;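 further: slope of fluorescence scaled to starting intensity during 10 to 20 s after thallium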
ROMK primary: modulators of human ROMK potassium channel; P48048; Tet-inducible ROMK, thallium flux fluorescence; actives lie on both sides; B-score at 10 µM; hit rate 2% among 130,000; AID 1918;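 active means signal ratio slope over the read window, or its plate-corrected B-score, at least 3 SD from the plate mean, either direction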;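 further: B-score of the F/F0 ratio slope over 7 to 12 s after thallium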
KCC2 sec1: confirmation of human KCC2 transport modulators; shares compounds with Cl transport mod; HEK293-KCC2, thallium flux, FluoZin2 fluorescence; stronger effect = higher value; normalised thallium flux (F/F0 slope) at 10 µM; hit rate 15% among 3,700; AID 1713;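 active means thallium flux slope above the same plate's solvent-only control mean plus 3 SD; inconclusive means the two replicate wells disagree; inactive means no significant difference from solvent-only control wells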
KCC2 bumet counter: bumetanide-insensitive thallium flux in KCC2 cells with ouabain, counter-screen; normalized thallium flux at 10 µM; shares compounds with Cl transport mod; HEK293-KCC2 + bumetanide/ouabain, thallium flux FluoZin2; stronger effect = higher value; hit rate 49% among 3,700;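 active means thallium entry rate above the same plate's blocked-transporter control wells by more than 3 SD; inconclusive means the two repeat wells disagree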;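 further: raw slope of fluorescence over initial fluorescence between 10 and 20 s after thallium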
KCC2 sec2: KCC2 (human) modulation, second secondary assay; shares compounds with Cl transport mod; hit rate 23% among 3,700; AID 1715; HEK293-KCC2, thallium flux FluoZin2 fluorescence; actives lie on both sides; F/F0 rise rate, 10–20 s post-thallium; normalized thallium flux at 10 µM;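 active means thallium flux slope more than 3 SD above or below the plate's solvent-only control mean, mostly below; inconclusive means the two repeat wells disagreed; inactive means no significant shift from solvent-only controls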
HEK293 Tl flux: counter-screen for KCC2 modulators: effect in parental HEK293 cells | shares compounds with Cl transport mod | thallium flux FluoZin2, ouabain; baseline-ratio fluorescence slope, 10–20 s after thallium | thallium flux rate (normalised fluorescence) at 10 µM | hit rate 46% among 3,700;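 active means thallium flux rate significantly above the same plate's solvent-only control wells, beyond their mean plus 3 SD; inconclusive means the two replicate wells gave conflicting results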
KCC2 ouabain: modulates human KCC2 on retest with ouabain; HEK293-KCC2, thallium flux FluoZin2 fluorescence; bidirectional: low = inhibitor, high = activator; hit rate 48% among 3,700; AID 1717; raw Tl+ flux slope (below DMSO = inhibition, above = activation) at 10 µM; shares compounds with Cl transport mod;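 active means thallium flux slope beyond 3 SD from same-plate DMSO control mean in most replicates, usually higher, sometimes lower; inconclusive means repeat tests gave conflicting results; inactive means no significant difference from controls in most replicates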;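 further: slope of initial-normalized fluorescence between seconds 10 and 20 after thallium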
HEK293 Tl flux2: counter-screen for KCC2 modulators: effect in parental HEK293 cells; shares compounds with Cl transport mod; thallium flux slope at 10 µM; hit rate 33% among 3,700; thallium flux FluoZin-2 fluorescence slope;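 active means thallium flux slope above the same plate's solvent-control mean plus 3 SD in both duplicate wells; inconclusive means duplicate wells that disagreed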;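 further: run without ouabain in cells lacking the KCC2 cotransporter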
Numbers stand for hits.

For CSc1ncc(Cl)c(C(=O)Nc2nnc(SC/C=C/c3ccccc3)s2)n1 the results were Lmaj promast inactive, WT yeast gro inh inactive, Insulin prom inh inactive, Insulin prom up inactive, Cl transport mod 28, ROMK primary inactive, KCC2 sec1 inactive, KCC2 bumet counter 0.0818, KCC2 sec2 0.0542, HEK293 Tl flux 0.0638, KCC2 ouabain 0.0657 and HEK293 Tl flux2 0.0411.
CCOC(=O)c1sc2nc(C)nc(SCC(=O)N(C)C3CCS(=O)(=O)C3)c2c1C (stereo not given) was read as Lmaj promast inactive, WT yeast gro inh inactive, Insulin prom up inactive, Cl transport mod 23.7, ROMK primary inactive, KCC2 sec1 inactive, KCC2 bumet counter 0.06, KCC2 sec2 0.052, HEK293 Tl flux 0.0486, KCC2 ouabain 0.0479 and HEK293 Tl flux2 0.0458.
For c1ccc(CN2CCN(c3nc(N4CCOCC4)c4ccccc4n3)CC2)cc1 the results were Lmaj promast inactive and Insulin prom inh inactive.
`CN(CC(=O)N1CC=C(c2ccccc2)CC1)S(=O)(=O)c1ccc2c(c1)c(=O)n(C)c(=O)n2C` gave Lmaj promast inactive, WT yeast gro inh inactive, Insulin prom up inactive, Cl transport mod -3.9, KCC2 sec1 inactive, KCC2 bumet counter inconclusive, KCC2 sec2 inactive, HEK293 Tl flux inactive, KCC2 ouabain inactive and HEK293 Tl flux2 inactive.
NS(=O)(=O)c1ccc(NC(=O)CSc2ccc3ccccc3n2)cc1 was read as Lmaj promast inactive, WT yeast gro inh inactive, Insulin prom inh inactive, Insulin prom up inactive, Cl transport mod inactive and ROMK primary inactive.
Screening CCN(c1ccc(NC(=O)COC(=O)c2cccs2)cc1)C(C)C returned Lmaj promast inactive, WT yeast gro inh inactive, Insulin prom inh inactive, Insulin prom up inactive, Cl transport mod inactive and ROMK primary inactive.
Cn1c(=O)c2c(nc(SCC(=O)N3CCCc4ccccc43)n2C)n(C)c1=O was read as Lmaj promast inactive, Insulin prom inh inactive, Cl transport mod inactive and ROMK primary inactive.
Screening O=C(CC(c1ccco1)S(=O)(=O)c1ccccc1)c1ccc(F)cc1 (stereo not given) returned Lmaj promast inactive, WT yeast gro inh inactive, Insulin prom up inactive, Cl transport mod inactive and ROMK primary inactive.
`O=C(CNC(=O)c1cccc(F)c1)OCC(=O)N1CCCCC1` gave Lmaj promast inactive, WT yeast gro inh inactive, Insulin prom up inactive and Cl transport mod inactive.
`CCOc1ccc(CSC2=NCCN2)cc1[N+](=O)[O-]` gave Lmaj promast inactive, WT yeast gro inh inactive, Insulin prom inh inactive, Insulin prom up inactive, Cl transport mod inactive and ROMK primary inactive.
`CCOc1[nH]n(-c2ccccc2)c(=O)c1C=Nc1ccc(F)cc1F` gave Lmaj promast inactive, WT yeast gro inh inactive, Insulin prom up inactive, Cl transport mod 4.1, ROMK primary inactive, KCC2 sec1 inactive, KCC2 bumet counter 0.01, KCC2 sec2 inactive, HEK293 Tl flux 0.01, KCC2 ouabain inconclusive and HEK293 Tl flux2 inconclusive.
For CN(C)S(=O)(=O)c1ccc(C(=O)N2CCOCC2)cc1 the results were Lmaj promast inactive, WT yeast gro inh inactive, Insulin prom inh inactive, Insulin prom up inactive, Cl transport mod inactive and ROMK primary inactive.
